Data published in PubChem BioAssay (Tox21).
Records with an inconclusive call do not appear. Values without a mark were called inactive. Calls follow the shape of the dose curve; as a rule, active = well fitted inhibition curve with a large enough effect in the signal ratio in the repeat runs (not every such curve was filed as active); inconclusive = weak or mixed curves; inactive = flat fitted curve, though single readings scatter; the % refers to the signal ratio.

Molecular target: Progesterone receptor (Homo sapiens) (UniProt P06401)
Sequence (P06401 whole entry, looked up): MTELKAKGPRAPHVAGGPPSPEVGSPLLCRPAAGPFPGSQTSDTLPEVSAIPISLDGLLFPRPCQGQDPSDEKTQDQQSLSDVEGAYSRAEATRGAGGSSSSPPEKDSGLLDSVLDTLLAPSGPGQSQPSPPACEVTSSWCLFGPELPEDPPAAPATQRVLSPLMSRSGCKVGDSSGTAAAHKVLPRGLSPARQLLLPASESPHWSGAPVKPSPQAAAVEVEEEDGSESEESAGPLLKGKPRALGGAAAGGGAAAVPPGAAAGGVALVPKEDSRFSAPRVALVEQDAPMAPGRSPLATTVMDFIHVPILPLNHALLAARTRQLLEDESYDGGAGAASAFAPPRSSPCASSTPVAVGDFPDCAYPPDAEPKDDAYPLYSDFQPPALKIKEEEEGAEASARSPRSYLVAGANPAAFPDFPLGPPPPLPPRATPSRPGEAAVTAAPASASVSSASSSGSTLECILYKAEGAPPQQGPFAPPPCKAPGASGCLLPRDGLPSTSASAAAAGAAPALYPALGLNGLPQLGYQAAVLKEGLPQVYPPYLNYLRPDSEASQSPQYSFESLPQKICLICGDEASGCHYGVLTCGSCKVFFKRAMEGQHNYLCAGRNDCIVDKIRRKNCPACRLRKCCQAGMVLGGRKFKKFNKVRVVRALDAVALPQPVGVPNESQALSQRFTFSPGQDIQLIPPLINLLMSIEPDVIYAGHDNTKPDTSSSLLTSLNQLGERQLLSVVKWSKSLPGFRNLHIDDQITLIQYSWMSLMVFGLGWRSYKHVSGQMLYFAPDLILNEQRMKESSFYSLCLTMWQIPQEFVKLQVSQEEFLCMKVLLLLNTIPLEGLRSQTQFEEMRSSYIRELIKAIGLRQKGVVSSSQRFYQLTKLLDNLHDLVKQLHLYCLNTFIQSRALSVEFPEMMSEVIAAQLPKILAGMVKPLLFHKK
Assay: qHTS assay to identify small molecule antagonists of the progesterone receptor (PR) signaling pathway (AID 1346795)
Conditions: PR-UAS-bla HEK293T, beta-lactamase FRET ratio, 16 h; series mostly up to 92.4 µM; activity change, negative = inhibition: at the top concentration
Description: National Center for Advancing Translational Sciences [NCATS]
NIH Chemical Genomics Center [NCGC]
U.S. Environmental Protection Agency [EPA]
National Institutes of Environmental Health Sciences [NIEHS]
National Toxicology Program [NTP]
U.S. Food and Drug Administration [FDA]
Progesterone receptor (PR), a nuclear hormone receptor, plays an important role in development, metabolic homeostasis and reproduction. […] Endocrine disrupting chemicals (EDCs) and their interactions with steroid hormone receptors like PR causes disruption of normal endocrine function. To identify the compounds that inhibit PR signaling, a PR-UAS-bla GripTite cell line i.e. PR-UAS-bla HEK293T (Invitrogen, Carlsbad, CA, USA) containing a beta-lactamase reporter gene under the control of an Upstream Activator Sequence (UAS) was used to screen Tox21 10K compound library.
Tox21 Assay Protocol Summary:
PR-UAS-bla HEK293T cells were dispensed at 3,000 cells/4 uL of assay medium containing 2% charcoal stripped FBS per well into black wall/clear-bottom 1536-well plates using a Multidrop Combi (ThermoFisher Scientific, Waltham, MA) dispenser. After the assay plates were incubated at a 37C and 5% CO2 for 6 hr, 23 nL of compounds dissolved in DMSO, positive controls or DMSO only was transferred to the assay plate by a Pintool station (Kalypsys, San Diego, CA), followed by addition of 1 uL (1nM as final concentration) of Promegestone (R5020) in assay medium using a BioRAPTR FRD (Flying Reagent Dispenser, Aurora Discovery, San Diego, CA). The plates were incubated at 37C and 5% CO2 for 16 hr. Then 1 uL of LiveBLAzer B/G FRET substrate was added using a FRD. After the plates were incubated at room temperature for 2 hours, fluorescence intensity was measured by an Envision plate reader (PerkinElmer, Shelton, CT).
% is scaled to controls: 0 for no effect and ±100 for the full control effect.

SMILES	activity change, negative = inhibition
CC1OCCC1=O (stereo not given)	3.61%
C=CC/C=C/C	-4.53%
CC1=C(C(=O)O)N2C(=O)[C@@H](NC(=O)[C@H](N)c3ccccc3)[C@H]2SC1	8.82% [at 42.5 µM]
CCCCC1CCC(O)CC1 (stereo not given)	0%
O=C(O)[C@H](O)c1ccccc1	8.04% [at 42.5 µM]
C=CCCCCCCCCC(=O)OCCCC	12.1%
CCO[Si](CC)(OCC)OCC	0.219%
C=CCSSCCC	0.0183%
CC(=O)C1C(=O)C=C(C)OC1=O (stereo not given)	8.15%
NCCOCCN	16.2%
CCCCSCCCC	8.82%
COc1c2occc2c(OC)c2c(=O)cc(C)oc12	3.49% [at 42.5 µM]
O=[N+]([O-])c1c(Cl)cc(Cl)cc1Cl	5.97%
CN(C)CCCCl	10.3%
O=C1CCCCO1	0.303%
CC1=NN(c2ccc(S(=O)(=O)O)cc2)C(=O)C1	3.55%
CC1=C(O)C(=O)C(C)O1 (stereo not given)	2.61%
CC1(C)O[C@H]2CC(=O)OC[C@]23[C@H]2CC[C@@]4(C)[C@H](c5ccoc5)OC(=O)[C@H]5O[C@]54[C@]2(C)C(=O)C[C@@H]13	7.6% [at 42.5 µM]
CC(C)OC(=O)OCOP(=O)(CO[C@H](C)Cn1cnc2c(N)ncnc21)OCOC(=O)OC(C)C	-7.79% [at 42.5 µM]
COC(=O)CCCCC(=O)O	-0.0601%

SMILES	activity change, negative = inhibition
CCCC(CC)c1ccccc1 (stereo not given)	9.87%
Cn1c(=O)c2[nH]c(Br)nc2n(C)c1=O	1.12% [at 42.5 µM]
O=C(O)c1cc2ccccc2nc1C(=O)O	8%
CO[C@@]1(NC(=O)Cc2cccs2)C(=O)N2C(C(=O)O)=C(COC(N)=O)CS[C@@H]21	13.2% [at 42.5 µM]
CCCc1ccc(O)cc1	-5.63%
CC(C)C[C@@H]1[C@H](c2ccccc2)OC(=O)N1CCCN1CCCCCC1	-5.51% [at 42.5 µM]
CC1c2ccccc2CN1NC(=O)c1ccc(Cl)c(S(N)(=O)=O)c1 (stereo not given)	-1.87% [at 42.5 µM]
CCCCCCCCCCOC(C)=O	1.8%
CC(C)C1OCCN1CCOC(=O)NCCCCCCNC(=O)OCCN1CCOC1C(C)C (stereo not given)	13.7%
C[C@@H](O)C(=O)O	9.65%
CCCCCCCCCCCCCCCCCC#N	0.0553%
O=Cc1cc2ccccc2o1	0.985%
CCCSSCCC	8.39%
CN(C)CC/C=C1/c2ccccc2COc2ccc(CC(=O)O)cc21	1.48% [at 42.5 µM]
C/C=C(\C)C(C)=O	8.45%
CC(S)C(C)S (stereo not given)	1.41%
OCCN1CCOCC1	0.382%
CC1(C)[C@H]2CC[C@](C)(C2)[C@H]1O	8.98%
ONc1ccccc1	-3.27%
CCCCOC(=O)C(C)O (stereo not given)	5.08%
